PubChem BioAssay (NCI)
The panel holds about 79,000 compounds, 15% with a hit somewhere; the sample as a whole holds those more often. Unmarked numbers belong to inactive results. Calls of active or inactive are those of the source. Rule as the data show it: active = growth inhibition above about 70%; inactive = the rest.

Tests used:
[1] = NCI Yeast Anticancer Drug Screen. Data for the rad50 strain (AID 155);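 also: 0% = growth of vehicle-only cultures of the same strain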; details: S. cerevisiae rad50 strain growth inhibition, active compounds read high
Outline: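 A DNA repair-deficient yeast mutant serves as the test organism; compound-induced growth inhibition is calculated against vehicle-treated cells.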

[2] = NCI Yeast Anticancer Drug Screen. Data for the mec2-1 strain (AID 157); details: S. cerevisiae mec2-1 strain, active compounds read high
Outline: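 Readout is yeast growth inhibition, normalised to vehicle-treated controls, in the mec2-1 strain exposed to compound.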

[3] = NCI Yeast Anticancer Drug Screen. Data for the sgs1 mgt1 strain (AID 161);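 also: 0% = growth of cultures given vehicle only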; details: S. cerevisiae sgs1 mgt1 strain, active compounds read high
Outline: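 Yeast cells carrying a defined DNA-repair defect were exposed to test compounds. Growth inhibition was measured relative to vehicle-treated controls.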

[4] = NCI Yeast Anticancer Drug Screen. Data for the cln2 rad14 strain (AID 165);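 also: 0% = growth equal to vehicle treated cultures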; details: S. cerevisiae cln2 rad14 strain, active compounds read high
Outline: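 Relative to vehicle controls, growth inhibition of compound-treated cln2 rad14 yeast was recorded.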

[5] = NCI Yeast Anticancer Drug Screen. Data for the bub3 strain (AID 167); details: S. cerevisiae bub3 mutant strain, active compounds read high
Outline: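 Inhibition values come from growth of compound-treated mutant yeast normalised to vehicle-treated controls.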

[6] = NCI Yeast Anticancer Drug Screen. Data for the mlh1 rad18 strain (AID 175); details: S. cerevisiae mlh1 rad18 strain growth inhibition, active compounds read high
Outline: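 Test agents were incubated with a yeast strain of defined genotype (DNA damage repair defect). Inhibition of growth was derived by comparison with vehicle-exposed cultures.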

[7] = at 5.0 µM (retest, dose inferred, filed as 0.5)
[8] = at 50.0 µM (retest, dose inferred, filed as 5.0)

| SMILES | growth inhibition [1, 7] | growth inhibition [1, 8] | growth inhibition ([1]; at 50.0 µM) | growth inhibition [2, 7] | growth inhibition [2, 8] | growth inhibition ([2]; at 50.0 µM) | growth inhibition [3, 7] | growth inhibition [3, 8] | growth inhibition ([3]; at 50.0 µM) | growth inhibition [4, 7] | growth inhibition [4, 8] | growth inhibition ([4]; at 50.0 µM) | growth inhibition [5, 7] | growth inhibition [5, 8] | growth inhibition ([5]; at 50.0 µM) | growth inhibition [6, 7] | growth inhibition [6, 8] | growth inhibition ([6]; at 50.0 µM) |
| --- | --- | --- | --- | --- | --- | --- | --- | --- | --- | --- | --- | --- | --- | --- | --- | --- | --- | --- |
| Cc1nc(N)sc1N=Nc1ccc(Cl)cc1 | -16% | 55% | 78% (active) | 7% | 62% | 50% | -5% | 62% | 57.2% | 5% | 24% | 66.7% | 10% | 52% | 81.8% (active) | 21% | 77% (active) | 84.5% (active) |
| CN(C)CCCC(C#N)(CCCN(C)C)c1ccccc1 | 15% | -2% | 15% | -1% | 5% | -2.05% | 6% | 0% | 10.6% | -2% | 6% | -51.6% | -3% | -1% | -18.5% | -3% | 8% | 31.4% |
| CCCCCCC(OCCC)OCCC | -4% | -3% | 35.8% | -28% | -1% | -15.6% | -3% | -1% | 5% | -2% | 1% | 74% (active) | -10% | -6% | -0.5% | -2% | -1% | 38.4% |
| COc1cccc(NC(=S)NC(Cc2ccccc2)c2ccccc2)c1 (configuration not stated) | -7% | 88% (active) | 80.2% (active) | -10% | 88% (active) | 74.1% (active) | -7% | 90% (active) | 83.9% (active) | 19% | 88% (active) | 70% (active) | -2% | 90% (active) | 77.2% (active) | -7% | 88% (active) | 72.4% (active) |
| COc1ccc(NC(=O)CC(=O)n2nc(-c3ccccc3)c(N=Nc3ccc(C)cc3)c2-c2ccccc2)cc1 | 34% | 34% | 36.9% | 28% | 28% | 5.95% | 19% | 19% | -6.65% | 20% | 20% | 21% | 27% | 27% | 35.1% | 36% | 36% | -3.75% |
| O=S(=O)(Nc1ccccc1)c1ccccc1C=C(c1ccccc1)c1ccccc1 | 37% | 75% (active) | 85.1% (active) | 35% | 90% (active) | 86% (active) | 46% | 90% (active) | 86.5% (active) | 13% | 84% (active) | 80.3% (active) | 43% | 82% (active) | 80.3% (active) | 81% (active) | 84% (active) | 85.8% (active) |
| CS(=O)(=O)C(c1nc2nnc(NC(=O)Nc3ccc(Cl)cc3)n2[nH]c1=O)c1nc2nnc(NC(=O)Nc3ccc(Cl)cc3)n2[nH]c1=O | -14% | 11% | 32.2% | -20% | 23% | 74.5% (active) | 1% | -7% | 24.6% | -36% | 3% | 30.6% | -41% | 19% | 71.3% (active) | -19% | 32% | 62.5% |
| Nc1cc(Cl)ccc1SSc1ccc(Cl)cc1N | 11% | 58% | 49% | 67% | 90% (active) | 32.5% | 46% | 65% | 48.6% | 22% | 39% | -74.8% | 58% | 98% (active) | 50.6% | 35% | 51% | 73.3% (active) |
| N#C/C(=C1/C(=O)c2ccccc2-c2ccccc21)c1ccccc1 | 92% (active) | 97% (active) | 97.2% (active) | 100% (active) | 99% (active) | 98.2% (active) | 99% (active) | 99% (active) | 97.6% (active) | 61% | 97% (active) | 98.2% (active) | 99% (active) | 98% (active) | 98% (active) | 99% (active) | 99% (active) | 98.7% (active) |
